# Laboratory results: the supplement of paper PMC9023506
# Structures can show the parent of a compound that is named as a salt.
# System: Danio rerio larvae (5 dpf)
# Assay: optomotor response to fast red moving lines, difference vs DMSO (percentage points (treated minus DMSO)); higher = more of the behaviour than the DMSO vehicle control
# Conditions: 10 µM; exposure time: 3 h pre-incubation + 3 h imaging
# Description: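 5-dpf wild-type zebrafish larvae were imaged in 96-well plates. They were treated with 190 Tocris FDA-approved drugs at 10 µM (1 µl/ml DMSO) for 3 h before and 3 h during imaging at 28.5 °C, 48 larvae per drug. Automated image analysis gave % time moving and optomotor responses. Values are drug group mean minus DMSO vehicle mean (n=844), in percentage points, for 10 behaviours.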
row,SMILES,optomotor response
1,CN/C(=N\CCSCc1nc[nH]c1C)NC#N [Cimetidine],-7.27
2,Cc1ccsc1C(=CCCN1CCC[C@@H](C(=O)O)C1)c1sccc1C [Tiagabine hydrochloride],21.7
3,Cc1ccc(N(CC2=NCCN2)c2cccc(O)c2)cc1 [Phentolamine Mesylate],7.53
4,CN(C)C(=N)NC(=N)N [Metformin hydrochloride],10.2
5,OCCN(CCO)c1nc(N2CCCCC2)c2nc(N(CCO)CCO)nc(N3CCCCC3)c2n1 [Dipyridamole],7.3
6,Cc1nc(Nc2ncc(C(=O)Nc3c(C)cccc3Cl)s2)cc(N2CCN(CCO)CC2)n1 [Dasatinib],-12.1
7,CCOC(=O)C1=C(COCCN)NC(C)=C(C(=O)OC)C1c1ccccc1Cl (stereo not given) [Amlodipine besylate],7.5
8,CCOC(=O)C1=C(C)NC(C)=C(C(=O)OC)C1c1cccc(Cl)c1Cl (stereo not given) [Felodipine],-15.9
9,CC(C)(C(=O)c1cccnc1)c1cccnc1 [Metyrapone],-11.5
10,Nc1cccc2c1CN(C1CCC(=O)NC1=O)C2=O (stereo not given) [Lenalidomide],-0.414
11,NC(=O)OCC(COC(N)=O)c1ccccc1 [Felbamate],8.45
12,CCOc1nc2cccc(C(=O)O)c2n1Cc1ccc(-c2ccccc2-c2nnn[nH]2)cc1 [Candesartan],1.2
13,N#Cc1ccc(C(c2ccc(C#N)cc2)n2cncn2)cc1 [Letrozole],4.75
14,CN1CCC[C@@H]1CCO[C@](C)(c1ccccc1)c1ccc(Cl)cc1 [Clemastine fumarate],13.4
15,Nc1nc2c(ncn2COCCO)c(=O)[nH]1 [Acyclovir],4.83
16,CCOc1ccccc1OCCN[C@H](C)Cc1ccc(OC)c(S(N)(=O)=O)c1 [Tamsulosin hydrochloride],-10.3
17,CC[C@H]1OC(=O)[C@H](C)[C@@H](O[C@H]2C[C@@](C)(OC)[C@@H](O)[C@H](C)O2)[C@H](C)[C@@H](O[C@@H]2O[C@H](C)C[C@H](N(C)C)[C@H]2O)[C@](C)(O)C[C@@H](C)CN(C)[C@H](C)[C@@H](O)[C@]1(C)O [Azithromycin],-9.96
18,CC(C)N(CCCCOCC(=O)NS(C)(=O)=O)c1cnc(-c2ccccc2)c(-c2ccccc2)n1 [Selexipag],-6.49
19,CC(C)COCC(CN(Cc1ccccc1)c1ccccc1)N1CCCC1 (stereo not given) [Bepridil hydrochloride],7.72
20,CN(C)CCC[C@@]1(c2ccc(F)cc2)OCc2cc(C#N)ccc21 [Escitalopram oxalate],-7.01

row,SMILES,optomotor response
1,CC(C)c1nc(N(C)S(C)(=O)=O)nc(-c2ccc(F)cc2)c1/C=C/[C@@H](O)C[C@@H](O)CC(=O)O [Rosuvastatin calcium],11.1
2,CC(C)OC(=O)C(C)(C)Oc1ccc(C(=O)c2ccc(Cl)cc2)cc1 [Fenofibrate],19.2
3,O=C(O)CCCc1ccccc1 [Sodium 4-Phenylbutyrate],-11
4,NS(=O)(=O)Cc1noc2ccccc12 [Zonisamide],-0.856
5,C[C@]12CCC(=O)C=C1CC[C@@H]1[C@@H]2[C@@H](O)C[C@@]2(C)[C@H]1CC[C@]2(O)C(=O)CO [Hydrocortisone],-1.8
6,COc1cc2ncnc(Nc3ccc(F)c(Cl)c3)c2cc1OCCCN1CCOCC1 [Iressa],8.7
7,NC(=O)N1c2ccccc2C=Cc2ccccc21 [Carbamazepine],-9.08
8,Cc1ccc(O)c([C@H](CCN(C(C)C)C(C)C)c2ccccc2)c1 [Tolterodine L-tartrate],2.15
9,CC(CCc1ccc(O)cc1)NCCc1ccc(O)c(O)c1 (stereo not given) [Dobutamine hydrochloride],-7.53
10,O=C(O)C[C@H](O)C[C@H](O)/C=C/c1c(C2CC2)nc2ccccc2c1-c1ccc(F)cc1 [Pitavastatin calcium],9.78
11,CCCN(CCC)S(=O)(=O)c1ccc(C(=O)O)cc1 [Probenecid],-11.6
12,COc1cccc2c1C(=O)c1c(O)c3c(c(O)c1C2=O)C[C@@](O)(C(=O)CO)C[C@@H]3O[C@H]1C[C@H](N)[C@H](O)[C@H](C)O1 [Doxorubicin hydrochloride],6.53
13,CN1CCN2c3ncccc3Cc3ccccc3C2C1 (stereo not given) [Mirtazapine],-5.17
14,CN(CCOc1ccc(CC2SC(=O)NC2=O)cc1)c1ccccn1 (stereo not given) [Rosiglitazone],-14.3
15,O=C(c1ccc(OCCN2CCCCC2)cc1)c1c(-c2ccc(O)cc2)sc2cc(O)ccc12 [Raloxifene hydrochloride],-14.5
16,CC(=O)NC[C@H]1CN(c2ccc(N3CCOCC3)c(F)c2)C(=O)O1 [Linezolid],5.73
17,CN1CCC[C@@H]1Cc1c[nH]c2ccc(CCS(=O)(=O)c3ccccc3)cc12 [Eletriptan hydrobromide],-9.58
18,CO[C@H]1/C=C/O[C@@]2(C)Oc3c(C)c(O)c4c(O)c(c5c(nc6cc(C)ccn65)c4c3C2=O)NC(=O)/C(C)=C\C=C\[C@H](C)[C@H](O)[C@@H](C)[C@@H](O)[C@@H](C)[C@H](OC(C)=O)[C@@H]1C [Rifaximin],-3.87
19,CCOC(=O)c1ncn2c1CN(C)C(=O)c1cc(F)ccc1-2 [Flumazenil],9.89
20,Nc1nc(Cl)nc2c1ncn2[C@@H]1O[C@H](CO)[C@@H](O)[C@@H]1F [Clofarabine],-10.5
